The results in this text go back to ChEMBL document CHEMBL1961873, “Compounds: GSK PKIS; Assays: Nanosyn kinase panel” (2012).

A word on the inhibition: it is the drop in the measured response relative to a control, in per cent.

Experiment [1] addresses Mitogen-activated protein kinase 3 (Homo sapiens) (UniProt P27361). The note with it: at 1 µM.
In experiment [2] the target is SRSF protein kinase 3 (Homo sapiens) (UniProt Q9UPE1). The note with it: at 0.1 µM.
Experiment [3] has the same target. To be noted: at 1 µM.
In experiment [4] the target is Mitogen-activated protein kinase 14 (Homo sapiens) (UniProt Q16539). To be noted: at 0.1 µM.
For experiment [5] the target is unchanged. The note with it: at 1 µM.
The target in experiment [6] is Mitogen-activated protein kinase 11 (Homo sapiens) (UniProt Q15759). The note with it: at 0.1 µM.
For experiment [7] the target is unchanged. The note with it: at 1 µM.
In experiment [8] the target is T1, Mitogen-activated protein kinase 13 (Homo sapiens) (UniProt O15264).
T1 sequence (whole entry): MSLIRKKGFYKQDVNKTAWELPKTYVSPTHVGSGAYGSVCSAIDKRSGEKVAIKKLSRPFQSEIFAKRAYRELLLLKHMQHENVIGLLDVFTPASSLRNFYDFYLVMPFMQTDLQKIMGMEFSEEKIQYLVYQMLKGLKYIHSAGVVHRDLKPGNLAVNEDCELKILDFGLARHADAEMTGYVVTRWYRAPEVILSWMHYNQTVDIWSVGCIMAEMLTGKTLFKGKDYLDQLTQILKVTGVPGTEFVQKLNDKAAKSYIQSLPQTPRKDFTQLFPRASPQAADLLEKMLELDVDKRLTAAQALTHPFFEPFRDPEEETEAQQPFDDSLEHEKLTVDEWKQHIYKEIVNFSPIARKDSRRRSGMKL
To be noted: at 0.1 µM.

Experiment [9] deals with T1, Mitogen-activated protein kinase 13 (Homo sapiens). To be noted: at 1 µM.
Experiment [10] concerns the target T2, Mitogen-activated protein kinase 12 (Homo sapiens) (UniProt P53778).
T2 sequence (whole entry): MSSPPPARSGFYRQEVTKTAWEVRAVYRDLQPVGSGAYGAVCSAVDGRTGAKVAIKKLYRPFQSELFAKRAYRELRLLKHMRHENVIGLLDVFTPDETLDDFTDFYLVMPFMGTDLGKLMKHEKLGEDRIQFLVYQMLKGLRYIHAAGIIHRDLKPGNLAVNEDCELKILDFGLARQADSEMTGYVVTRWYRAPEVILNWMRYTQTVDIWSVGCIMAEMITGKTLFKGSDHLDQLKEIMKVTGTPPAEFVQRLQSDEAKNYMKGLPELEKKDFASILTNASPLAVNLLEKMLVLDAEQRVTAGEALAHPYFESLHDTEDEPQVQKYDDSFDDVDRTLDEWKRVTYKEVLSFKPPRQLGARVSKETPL
The note with it: at 0.1 µM.

The target of experiment [11] is T2, Mitogen-activated protein kinase 12 (Homo sapiens). To be noted: at 1 µM.
In experiment [12] the target is SRSF protein kinase 1 (Homo sapiens) (UniProt Q96SB4). To be noted: at 0.1 µM.
For experiment [13] the target is unchanged. To be noted: at 1 µM.
Experiment [14] addresses Phosphatidylinositol 4,5-bisphosphate 3-kinase catalytic subunit alpha isoform (Homo sapiens) (UniProt P42336). To be noted: at 0.1 µM.
The target is the same in experiment [15]. To be noted: at 1 µM.
Experiment [16] addresses T3, Phosphatidylinositol 4,5-bisphosphate 3-kinase catalytic subunit delta isoform (Homo sapiens) (UniProt O00329).
T3 sequence (whole entry): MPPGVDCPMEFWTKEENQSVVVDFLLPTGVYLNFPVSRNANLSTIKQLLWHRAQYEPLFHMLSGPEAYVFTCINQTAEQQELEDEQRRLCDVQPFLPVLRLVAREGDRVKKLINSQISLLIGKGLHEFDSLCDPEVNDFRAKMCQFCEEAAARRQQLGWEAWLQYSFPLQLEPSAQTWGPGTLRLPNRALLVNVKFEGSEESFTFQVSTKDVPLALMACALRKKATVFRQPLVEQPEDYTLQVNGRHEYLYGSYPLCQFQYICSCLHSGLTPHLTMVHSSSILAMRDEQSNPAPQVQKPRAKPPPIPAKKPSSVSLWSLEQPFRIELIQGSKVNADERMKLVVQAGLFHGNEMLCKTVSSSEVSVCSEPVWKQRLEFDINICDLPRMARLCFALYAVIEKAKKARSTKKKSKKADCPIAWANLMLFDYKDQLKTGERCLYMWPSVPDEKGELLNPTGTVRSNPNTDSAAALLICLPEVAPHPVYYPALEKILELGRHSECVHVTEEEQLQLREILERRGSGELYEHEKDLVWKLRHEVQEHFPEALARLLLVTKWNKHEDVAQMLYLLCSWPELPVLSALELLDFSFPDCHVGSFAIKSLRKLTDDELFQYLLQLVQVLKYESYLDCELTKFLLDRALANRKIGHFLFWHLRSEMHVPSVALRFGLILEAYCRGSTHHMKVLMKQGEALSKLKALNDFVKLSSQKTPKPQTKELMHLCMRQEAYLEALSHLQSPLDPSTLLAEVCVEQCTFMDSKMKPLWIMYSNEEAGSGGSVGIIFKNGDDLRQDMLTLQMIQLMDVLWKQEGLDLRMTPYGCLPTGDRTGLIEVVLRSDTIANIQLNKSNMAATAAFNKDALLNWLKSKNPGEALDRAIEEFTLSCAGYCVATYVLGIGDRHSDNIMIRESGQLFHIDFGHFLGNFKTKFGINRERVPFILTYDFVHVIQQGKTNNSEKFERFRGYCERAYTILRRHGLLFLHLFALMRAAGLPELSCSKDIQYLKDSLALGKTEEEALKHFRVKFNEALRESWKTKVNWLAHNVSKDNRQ
The note with it: at 0.1 µM.

The target of experiment [17] is T3, Phosphatidylinositol 4,5-bisphosphate 3-kinase catalytic subunit delta isoform (Homo sapiens). To be noted: at 1 µM.
The target in experiment [18] is Phosphatidylinositol 4-kinase beta (Homo sapiens) (UniProt Q9UBF8). To be noted: at 0.1 µM.
The target is the same in experiment [19]. The note with it: at 1 µM.
The target in experiment [20] is Sphingosine kinase 1 (Homo sapiens) (UniProt Q9NYA1). To be noted: at 0.1 µM.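 Note: mean percent inhibition of SPHK1 activity, measured within the GSK PKIS screening panel.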
Sequence of Sphingosine kinase 1 (Homo sapiens) (Q9NYA1 whole entry): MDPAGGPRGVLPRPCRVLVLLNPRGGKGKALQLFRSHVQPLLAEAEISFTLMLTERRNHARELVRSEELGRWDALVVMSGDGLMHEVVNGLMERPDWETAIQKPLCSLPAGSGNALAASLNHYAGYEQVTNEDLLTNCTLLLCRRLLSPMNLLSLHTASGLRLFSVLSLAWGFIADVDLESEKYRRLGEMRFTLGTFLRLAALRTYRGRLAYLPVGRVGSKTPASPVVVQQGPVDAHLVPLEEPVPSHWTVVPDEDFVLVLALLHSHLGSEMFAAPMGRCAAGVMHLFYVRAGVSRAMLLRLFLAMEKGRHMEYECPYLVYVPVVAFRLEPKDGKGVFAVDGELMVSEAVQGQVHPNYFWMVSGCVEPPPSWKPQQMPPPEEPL

Sequence of SRSF protein kinase 1 (Homo sapiens) (Q96SB4 whole entry): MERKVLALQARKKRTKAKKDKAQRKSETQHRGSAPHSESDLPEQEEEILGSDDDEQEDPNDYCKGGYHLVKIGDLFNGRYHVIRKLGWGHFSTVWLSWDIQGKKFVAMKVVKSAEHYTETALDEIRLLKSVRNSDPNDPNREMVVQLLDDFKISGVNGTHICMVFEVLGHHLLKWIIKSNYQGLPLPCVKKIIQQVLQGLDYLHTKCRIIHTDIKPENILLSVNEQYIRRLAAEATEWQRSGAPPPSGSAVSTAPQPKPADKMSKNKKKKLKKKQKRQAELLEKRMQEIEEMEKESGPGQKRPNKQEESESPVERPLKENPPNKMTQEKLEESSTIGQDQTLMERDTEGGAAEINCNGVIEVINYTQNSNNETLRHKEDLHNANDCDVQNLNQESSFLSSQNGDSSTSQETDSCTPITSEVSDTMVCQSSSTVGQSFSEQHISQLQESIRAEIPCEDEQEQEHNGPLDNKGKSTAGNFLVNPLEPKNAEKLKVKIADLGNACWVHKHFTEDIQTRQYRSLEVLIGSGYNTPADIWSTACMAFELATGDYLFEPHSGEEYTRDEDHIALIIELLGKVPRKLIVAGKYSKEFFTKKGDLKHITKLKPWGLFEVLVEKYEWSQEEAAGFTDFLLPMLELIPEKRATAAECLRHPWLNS
Sequence of Mitogen-activated protein kinase 11 (Homo sapiens) (Q15759 whole entry): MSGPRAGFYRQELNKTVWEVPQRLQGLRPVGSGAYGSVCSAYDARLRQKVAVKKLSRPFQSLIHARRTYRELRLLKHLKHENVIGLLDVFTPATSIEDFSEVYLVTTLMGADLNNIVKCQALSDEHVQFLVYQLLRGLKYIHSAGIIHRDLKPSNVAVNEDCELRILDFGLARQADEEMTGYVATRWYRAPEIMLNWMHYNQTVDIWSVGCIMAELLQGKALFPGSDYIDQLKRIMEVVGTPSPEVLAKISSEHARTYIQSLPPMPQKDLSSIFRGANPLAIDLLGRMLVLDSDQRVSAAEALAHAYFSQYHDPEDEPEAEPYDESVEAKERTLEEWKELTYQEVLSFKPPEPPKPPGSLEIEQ
Sequence of Mitogen-activated protein kinase 14 (Homo sapiens) (Q16539 whole entry): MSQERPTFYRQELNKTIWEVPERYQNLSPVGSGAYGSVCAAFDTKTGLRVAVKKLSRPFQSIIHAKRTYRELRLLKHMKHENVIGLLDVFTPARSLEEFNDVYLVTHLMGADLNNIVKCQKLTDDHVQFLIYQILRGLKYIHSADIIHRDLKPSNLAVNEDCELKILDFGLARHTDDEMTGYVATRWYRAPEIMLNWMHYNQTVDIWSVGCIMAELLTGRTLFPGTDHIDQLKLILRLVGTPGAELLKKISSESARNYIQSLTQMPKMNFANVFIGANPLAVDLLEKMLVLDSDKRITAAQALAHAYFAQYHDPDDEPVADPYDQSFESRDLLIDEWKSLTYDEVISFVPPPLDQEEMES
Sequence of Phosphatidylinositol 4,5-bisphosphate 3-kinase catalytic subunit alpha isoform (Homo sapiens) (P42336 whole entry, canonical isoform): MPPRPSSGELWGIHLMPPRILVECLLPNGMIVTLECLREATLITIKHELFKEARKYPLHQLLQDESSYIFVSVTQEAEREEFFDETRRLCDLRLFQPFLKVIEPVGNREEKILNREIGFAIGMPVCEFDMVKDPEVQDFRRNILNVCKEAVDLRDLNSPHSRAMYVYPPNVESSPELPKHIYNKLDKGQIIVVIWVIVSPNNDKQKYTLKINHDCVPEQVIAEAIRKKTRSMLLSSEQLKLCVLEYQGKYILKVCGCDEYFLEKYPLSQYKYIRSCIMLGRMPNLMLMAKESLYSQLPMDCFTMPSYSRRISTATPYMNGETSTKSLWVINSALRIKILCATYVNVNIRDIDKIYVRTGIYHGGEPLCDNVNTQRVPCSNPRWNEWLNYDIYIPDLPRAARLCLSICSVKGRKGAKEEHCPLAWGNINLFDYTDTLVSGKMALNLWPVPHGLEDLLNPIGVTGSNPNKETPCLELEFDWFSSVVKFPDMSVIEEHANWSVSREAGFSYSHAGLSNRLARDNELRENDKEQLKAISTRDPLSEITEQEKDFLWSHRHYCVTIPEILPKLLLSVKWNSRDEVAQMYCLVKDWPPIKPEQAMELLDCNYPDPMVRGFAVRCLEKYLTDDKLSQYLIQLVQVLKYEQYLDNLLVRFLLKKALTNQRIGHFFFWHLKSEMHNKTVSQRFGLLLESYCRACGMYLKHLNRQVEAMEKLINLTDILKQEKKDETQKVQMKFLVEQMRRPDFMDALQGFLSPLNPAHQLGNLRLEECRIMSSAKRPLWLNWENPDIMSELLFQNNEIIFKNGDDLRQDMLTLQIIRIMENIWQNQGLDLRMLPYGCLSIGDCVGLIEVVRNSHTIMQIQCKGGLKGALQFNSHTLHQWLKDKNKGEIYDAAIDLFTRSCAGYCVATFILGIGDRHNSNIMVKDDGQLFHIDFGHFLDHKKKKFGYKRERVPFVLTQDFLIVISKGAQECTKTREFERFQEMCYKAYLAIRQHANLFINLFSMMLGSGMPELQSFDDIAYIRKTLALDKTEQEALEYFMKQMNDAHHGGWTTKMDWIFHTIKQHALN
Sequence of SRSF protein kinase 3 (Homo sapiens) (Q9UPE1 whole entry): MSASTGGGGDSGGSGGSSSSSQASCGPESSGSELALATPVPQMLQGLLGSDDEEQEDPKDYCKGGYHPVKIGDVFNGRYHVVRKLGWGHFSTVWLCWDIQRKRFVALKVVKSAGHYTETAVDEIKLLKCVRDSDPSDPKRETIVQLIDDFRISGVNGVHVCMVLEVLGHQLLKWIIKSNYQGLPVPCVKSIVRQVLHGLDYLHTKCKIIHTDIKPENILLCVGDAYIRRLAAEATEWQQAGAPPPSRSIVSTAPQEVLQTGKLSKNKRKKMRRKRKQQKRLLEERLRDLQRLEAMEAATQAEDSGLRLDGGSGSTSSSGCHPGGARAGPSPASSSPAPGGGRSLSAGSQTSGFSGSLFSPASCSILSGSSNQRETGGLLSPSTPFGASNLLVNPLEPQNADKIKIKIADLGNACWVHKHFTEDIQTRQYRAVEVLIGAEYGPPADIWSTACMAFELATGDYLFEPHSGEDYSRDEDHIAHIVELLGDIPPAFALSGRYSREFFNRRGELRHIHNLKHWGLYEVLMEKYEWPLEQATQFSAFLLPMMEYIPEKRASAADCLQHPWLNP
Sequence of Phosphatidylinositol 4-kinase beta (Homo sapiens) (Q9UBF8 2-816 limits assumed): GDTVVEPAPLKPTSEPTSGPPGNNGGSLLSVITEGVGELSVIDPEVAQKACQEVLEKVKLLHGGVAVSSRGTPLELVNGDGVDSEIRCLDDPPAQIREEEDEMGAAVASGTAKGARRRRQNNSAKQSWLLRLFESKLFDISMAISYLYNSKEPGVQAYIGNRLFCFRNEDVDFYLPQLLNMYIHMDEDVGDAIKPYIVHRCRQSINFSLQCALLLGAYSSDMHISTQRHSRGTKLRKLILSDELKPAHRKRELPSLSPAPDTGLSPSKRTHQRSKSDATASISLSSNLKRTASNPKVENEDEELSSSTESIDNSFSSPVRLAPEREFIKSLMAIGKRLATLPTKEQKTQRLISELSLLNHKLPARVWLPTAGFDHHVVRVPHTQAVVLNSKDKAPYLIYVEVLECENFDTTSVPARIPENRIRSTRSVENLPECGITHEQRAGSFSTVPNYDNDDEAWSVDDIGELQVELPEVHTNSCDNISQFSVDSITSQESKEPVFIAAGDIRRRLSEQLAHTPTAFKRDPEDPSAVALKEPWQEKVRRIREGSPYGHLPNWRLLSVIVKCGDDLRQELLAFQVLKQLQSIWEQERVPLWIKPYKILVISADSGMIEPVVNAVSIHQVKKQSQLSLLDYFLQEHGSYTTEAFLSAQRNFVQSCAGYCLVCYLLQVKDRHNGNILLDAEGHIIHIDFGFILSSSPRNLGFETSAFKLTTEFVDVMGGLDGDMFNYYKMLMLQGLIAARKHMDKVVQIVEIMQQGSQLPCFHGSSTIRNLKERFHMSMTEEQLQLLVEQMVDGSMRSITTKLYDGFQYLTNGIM
Sequence of Mitogen-activated protein kinase 3 (Homo sapiens) (P27361 whole entry): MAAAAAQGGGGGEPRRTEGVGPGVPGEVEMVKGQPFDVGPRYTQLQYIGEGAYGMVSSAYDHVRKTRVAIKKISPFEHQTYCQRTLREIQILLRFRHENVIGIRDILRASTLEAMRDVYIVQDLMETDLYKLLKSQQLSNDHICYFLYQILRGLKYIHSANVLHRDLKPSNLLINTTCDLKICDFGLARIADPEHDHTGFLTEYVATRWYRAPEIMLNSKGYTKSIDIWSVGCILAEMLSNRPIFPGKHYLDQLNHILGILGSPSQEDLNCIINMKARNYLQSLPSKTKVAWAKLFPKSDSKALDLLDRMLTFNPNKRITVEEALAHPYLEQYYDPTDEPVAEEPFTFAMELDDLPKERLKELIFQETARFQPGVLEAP

With `O=C(O[C@H]1CN[C@H](C#Cc2cc3ncnc(Nc4ccc(Cc5ccccc5)cc4)c3s2)C1)N1CCOCC1`, the inhibition in experiment [1] was 2.11%; in experiment [2], -2.44%; in experiment [3], -1.14%; in experiment [4], 4.54%; in experiment [5], 2.37%; in experiment [6], 0.92%. The inhibition was 4.95% in experiment [7]; 2.02% in [8]; 0.36% in experiment [9]; 1.75% in [10]; 1.72% in experiment [11]; -2.56% in experiment [12]. Further, the inhibition in [13] is -2.4%; in experiment [14], 3.61%; in experiment [15] it was 11.2%; in experiment [16], 1.42%; in [17] it was 8.98%; in experiment [18], 0.59%. The inhibition in experiment [19] is -0.78%; in [20], 0.79%.

In the case of `Fc1ccc(-c2nn3ncccc3c2-c2ccnc(Nc3ccc4c(c3)OCCO4)n2)cc1`, the inhibition in experiment [1] was 11.3%; in [2], -0.97%; in experiment [3], -1.91%; in experiment [4], 72%; in [5], 92.8%; in experiment [6], 48.6%. The inhibition was 78.7% in [7]; 3.53% in experiment [8]; 6.19% in experiment [9]; 2.92% in experiment [10]; 4.06% in [11]; -3.43% in experiment [12]. Further, the inhibition was -6.44% in experiment [13]; 3.44% in experiment [14]; 6.99% in [15]; 3.64% in experiment [16]; 9.87% in experiment [17]; -5.48% in experiment [18]. For the same compound, the inhibition is -0.74% in [19] and 1.29% in experiment [20].

Turning to `Clc1ccc(-c2nn3ncccc3c2-c2ccnc(Nc3ccccc3)n2)cc1`, the inhibition was 0.24% in experiment [1]; -0.67% in [2]; -1.16% in experiment [3]; 46.5% in [4]; 82.8% in [5]; 13.1% in experiment [6]. In addition, the inhibition in [7] is 58.8%; in experiment [8] it was 0.09%; in experiment [9] it was 1.39%; in experiment [10], 2.11%; in experiment [11], 1.71%; in experiment [12], -1.15%. Further, the inhibition in [13] is -1.1%; in [14] it was 2.48%; in experiment [15], 5.33%; in experiment [16], 4.92%; in experiment [17] it was 7.17%; in [18], -0.39%. Further, the inhibition in experiment [19] worked out at 0.11%; in [20] it was 0.81%.

Regarding `Cc1ccc(O)cc1Nc1ccnc2cc(-c3ccccn3)ccc12`, the inhibition was found to be 4.04% in [1]; 1.4% in [2]; 0.54% in [3]; 13.9% in experiment [4]; 58.8% in experiment [5]; 4.81% in experiment [6]. In addition, the inhibition was 9.25% in experiment [7]; 5.51% in [8]; 2.99% in experiment [9]; 1.52% in [10]; 3% in experiment [11]; -1.63% in experiment [12]. The inhibition was -2.47% in [13]; 2.72% in experiment [14]; 7.92% in [15]; 2.39% in experiment [16]; 15.8% in [17]; -2.37% in experiment [18]. Also, the inhibition was -0.81% in experiment [19] and 0% in [20].

With `Cc1ccc2c(-c3ccnc(Nc4ccccc4)n3)c(-c3ccc(F)cc3)nn2n1`, the inhibition in experiment [1] was found to be 14.5%; in experiment [2], 1.07%; in experiment [3] it was 1.53%; in experiment [4] it was 71%; in [5], 88.5%; in [6] it was 34.1%. Besides, the inhibition in experiment [7] was 73.3%; in [8], -0.61%; in [9] it was 5.7%; in experiment [10], 0.48%; in experiment [11], 2.32%; in experiment [12], -1.57%. For the same compound, the inhibition was -2.42% in experiment [13]; 2.88% in experiment [14]; 0.97% in [15]; 2.44% in experiment [16]; 4.54% in experiment [17]; 2.52% in experiment [18]. The inhibition in [19] was determined as 1.56%; in experiment [20], 0%.

For `COc1ccc(-c2cc(-c3c[nH]nc3-c3ccccn3)ccn2)cc1`, the inhibition was 8.82% in experiment [1]; -0.83% in [2]; 0.75% in experiment [3]; 7.92% in experiment [4]; 37.2% in [5]; 4.7% in experiment [6]. Further, the inhibition in [7] was 14.1%; in experiment [8] it was 2.12%; in experiment [9], 4.1%; in experiment [10], 4.31%; in [11] it was 2.33%; in experiment [12], -1.02%. Further, the inhibition is 2.7% in [13]; 3.47% in experiment [14]; 1.91% in experiment [15]; -0.37% in experiment [16]; 0.72% in experiment [17]; 2.38% in experiment [18]. Moreover, the inhibition in [19] turned out to be 2.14%; in experiment [20], 1.57%.

Regarding `NC(=O)c1sc(-n2cnc3ccc(C(F)(F)F)cc32)cc1OCc1ccccc1Br`, the inhibition is 0.62% in experiment [1]; -1.67% in experiment [2]; -0.41% in experiment [3]; 8.95% in [4]; 10.3% in experiment [5]; 2.71% in [6]. Further, the inhibition in experiment [7] is 5.44%; in experiment [8], -1.12%; in experiment [9], 3.69%; in experiment [10], 1.64%; in [11], 2.37%; in [12] it was -1.69%. The inhibition is -2.85% in experiment [13]; 3.78% in experiment [14]; 4.29% in experiment [15]; 1.52% in experiment [16]; 4.21% in experiment [17]; -2.33% in [18]. Moreover, the values for the inhibition in experiment [19] and in experiment [20] were -2.08% and 2.38%, respectively.
